# TIM10 inh: growth inhibitors of isogenic TIM10 control yeast, primary screen, counter-screen for tim10-1 yeast inhibitor project, luminescence, uHTS; S. cerevisiae TIM10 strain growth, BacTiter-Glo luminescence, 24 h; inhibition, % at 10 µM; hit rate 1.4% among 330,000; AID 463195, 2010;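 active = inhibition of 40% or more at the single tested concentration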;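 also: wild-type TIM10 isogenic control strain grown at permissive 25 °C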
# PfHsp90 yeast 2: growth inhibition of PfHsp90-expressing yeast, primary screen, antimalarial PfHsp90 inhibitor project, S. cerevisiae, BacTiter-Glo luminescence, single point, set 2 | BacTiter-Glo ATP, 48 h; yeast lacking PDR1 and PDR3 efflux regulators | inhibition, % at 9.4 µM | hit rate 0.32% among 310,000 | AID 504621, 2011;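 active = every replicate shows inhibition above about 80%, whatever the replicate mean, limit read from the data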;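 also: 0% = DMSO neutral controls and 100% = 20 µM radicicol positive controls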
# tim10-1 inh: growth inhibitors of tim10-1 mutant yeast, primary screen, luminescence, uHTS | S. cerevisiae tim10-1 ts strain growth, BacTiter-Glo, 24 h | inhibition, % at 20 µM | hit rate 2.2% among 330,000;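 active = inhibition of at least 40%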;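 also: mutant grown at 25 °C; 0% = DMSO wells with yeast and 100% = wells holding no yeast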
# tim23-1 inh: growth inhibitors of tim23-1 mutant yeast, primary screen, luminescence, uHTS | S. cerevisiae tim23-1 growth, BacTiter-Glo luminescence, 24 h | inhibition, % at 20 µM | hit rate 1.3% among 330,000;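 active = growth inhibition of the mutant yeast at or above 50%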;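 also: temperature-sensitive mutant grown at 25 °C; plate controls were DMSO-treated mutant yeast for no effect and medium wells lacking yeast for full effect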
# SUMO Mot1 rescue: yeast Mot1-301 growth rescue at high temperature, primary screen, SUMOylation pathway inhibitor project, S. cerevisiae, ATP luminescence, 38.5C; hit rate 1% among 320,000; growth rescue, % at 18.8 µM; AID 2716, 2010; S. cerevisiae Mot1-301 growth rescue; percent above DMSO median, 100 means doubled;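 active = every valid replicate shows activation above 250% relative to neutral control wells; inactive = the rest, any valid replicate at or below 250%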;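 also: OY570 slx delta 5 strain wells were the positive control but not used for scaling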
# tim10-1 confirm: growth inhibitors of tim10-1 mutant yeast, confirmation, single concentration, luminescence, S. cerevisiae; shares compounds with tim10-1 inh; hit rate 56% among 7,400; S. cerevisiae tim10-1 ts strain growth, BacTiter-Glo, 24 h; inhibition, % at 20 µM;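 active = inhibition of yeast growth at or above a set limit in either of two repeat tests at 20 µM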;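 also: tim10-1 mutant grown at permissive 25 °C to find synthetic lethal compounds; 0% = DMSO yeast wells and 100% = medium wells without yeast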
# An asterisk follows results filed as active; · = not tested or not shown. The list is not random: actives were taken first. Their share in the collection is about 4.4%.
SMILES,TIM10 inh,PfHsp90 yeast 2,tim10-1 inh,tim23-1 inh,SUMO Mot1 rescue,tim10-1 confirm
COc1ccc(NC(=O)CSCC(=O)Nc2cccc3ncccc23)cc1,-2.2,11.6,-3.8,-1.5,227.3,·
COc1cc(/C=C/C(=O)CC(=O)/C=C/c2ccc(O)c(OC)c2)ccc1O,29.3,-2.5,40.0,42.5,210.4,38.5*
COc1cnc(N(C)C)nc1Sc1ccc(Cl)cc1,14.4,-0.7,27.6,9.1,22.3,·
Cc1ccc(C)c(NC(=O)c2cc(-c3cc(C)ccc3O)n[nH]2)c1,7.4,33.3,15.6,11.5,-3.5,·
CCC(C)c1ccc(NC(=S)Nc2ccc(OC)c(OC)c2)cc1 (centres undefined),29.3,5.4,44.1*,38.6,2.4,32.5*
CC(NC(=O)c1ccccc1)C(=O)NC1CCCc2ccccc21 (centres undefined),-6.4,2.3,-0.6,-1.9,·,·
O=C(NCCc1ccccc1)c1ccc(-c2ccccc2C(F)(F)F)o1,-0.2,·,22.0,24.9,13.7,·
CSc1ccccc1NC(=O)C1CC(c2c(F)cccc2Cl)=NO1 (centres undefined),32.9,22.3,46.5*,46.9,182.2,55.7*
COc1cccc(/C=N/NC(=O)CNC(=O)c2ccc3c(c2)OCCO3)c1O,15.5,-55.0,17.7,10.2,11.4,·
CC(OC(=O)C1CC1C)C(=O)Nc1ncc(Cl)cc1Cl (centres undefined),5.6,·,3.9,17.6,-3.9,·
CN(C)c1ccc(/C=C/C=C2/SC(=S)N(c3ccccc3)C2=O)cc1,35.8,45.4,43.6*,45.6,-1.5,29.4*
O=[N+]([O-])c1ccc(N=NNc2ccccc2)cc1,14.2,-3.0,41.6*,26.3,146.7,34.5*
CNC(=O)COC(=O)c1ccc2c(c1)S(=O)(=O)c1ccccc1C2=O,-4.9,-22.9,5.8,0.1,-15.0,·
Cc1c(C(=O)OC2CCCCC2)sc2nc[nH]c(=O)c12,19.9,-24.4,40.2*,22.8,-6.1,13.0
CCOC(=O)C1CCN(c2cc3c(cc2NC(=O)c2ccccc2Cl)n(C)c(=O)n3C)CC1,2.5,-23.4,48.7*,32.9,3.0,-3.8
CCC(c1nnnn1Cc1ccccc1)N1CCN(c2ccccc2)CC1 (centres undefined),0.8,·,40.9*,13.4,-13.0,24.4
CCc1ccccc1NC(=O)N[C@@H](C)C(=O)O,-0.1,·,7.5,-6.5,117.6,·
Cc1ccnc(SCCn2c(N3CC(C)CC(C)C3)nc3c2c(=O)n(C)c(=O)n3C)n1 (centres undefined),27.3,-14.0,44.3*,42.1,21.5,30.2
COc1ccc(C(=O)C(C)N(C(=O)c2ccc(Cl)cc2Cl)N2C(=O)C3C4C=CC(C4)C3C2=O)cc1 (centres undefined),22.4,24.5,46.6*,41.9,12.7,21.4
Cc1ccc(Cl)cc1N1CCN(C(=O)c2ccc(CS(=O)Cc3ccc(Cl)cc3)o2)CC1 (centres undefined),2.1,1.7,45.1*,3.5,-12.9,-20.1
COC(=O)c1sc2nc(C)c([N+](=O)[O-])c(C)c2c1N,19.9,9.2,49.5*,35.3,·,24.9
O=C(c1ccc(CS(=O)Cc2ccc(Cl)cc2)o1)N1CCN(c2ccccc2F)CC1 (centres undefined),13.7,0.4,10.3,22.6,14.3,·
Cc1ccccc1C(=O)NNC(=O)C12CC3CC(CC(C3)C1)C2,2.3,6.4,14.2,7.4,3.9,·
O=C(c1cn(-c2ccccc2)nc1-c1ccncc1)n1nnc2ccccc21,26.7,-14.9,53.3*,39.7,310.5,39.5*
Cc1ccccc1NS(=O)(=O)c1cc(C(=O)NCCC2=CCCCC2)ccc1C,24.3,20.2,40.4*,49.6,3.3,25.4
SMILES,TIM10 inh,PfHsp90 yeast 2,tim10-1 inh,tim23-1 inh,SUMO Mot1 rescue,tim10-1 confirm
O=C1/C(=C/c2ccccc2)SC(=S)N1CC(=O)N1CCCCC1c1cccnc1 (centres undefined),17.1,10.7,46.9*,46.5,140.5,16.1
Cc1ccc(CNC(=O)COc2cc(O)c3c(c2)OC(C)(C)CC3=O)cc1,8.0,-13.2,44.0*,30.0,60.5,3.3
COc1ccc(/C=C/C(=O)C2CC2)cc1Cn1nc(C)c([N+](=O)[O-])c1C,24.0,3.0,47.5*,24.5,684.1,37.3*
N/C(=N\OC(=O)c1cccc(Cl)c1)c1ccccn1,32.8,22.0,45.3*,47.0,-7.6,32.9*
CCCc1[nH][nH]c(=O)c1C(c1ccc(Cl)cc1)C(C#N)C#N (centres undefined),36.5,0.4,45.9*,41.9,-6.6,24.0
COC(=O)c1ccccc1NC(=O)CSc1nc(O)cc(=O)n1C1CCCC1,4.8,21.9,45.7*,16.8,-3.2,24.1
C[C@]12CCC(=O)CC1CCC1C2CC[C@@]2(C)C1CC[C@@]21CCO1 (some centres undefined),-7.7,-4.2,28.1,31.6,70.2,·
CCOc1cccc(/C=N/NC(=S)Nc2cc(S(=O)(=O)N3CCOCC3)ccc2N2CCOCC2)c1O,12.3,8.4,43.9*,20.1,192.0,8.4
CCOC(=O)C1CCN(Cc2nnc(-c3ccccc3C)o2)CC1,3.8,-7.9,17.0,13.6,-1.2,·
Cc1cccc(C)c1OCC(O)Cn1c2ccccc2c2ccccc21 (centres undefined),31.3,·,45.1*,10.1,5.4,5.5
CCOc1ccc2nc(NCCCNS(=O)(=O)c3ccc(F)cc3)c(C#N)cc2c1,5.8,6.1,41.9*,25.9,-15.3,28.0
Cc1ccc(C)c(N2CCN(C(=O)c3ccc(CS(=O)Cc4ccc(Cl)cc4)o3)CC2)c1 (centres undefined),4.5,11.0,46.2*,15.9,315.7,-3.5
Cc1cc(C(=O)CS(=O)(=O)c2ccc(Cl)cc2)cc(C)c1O,-29.9,2.8,-6.6,-4.6,1.1,·
CN(C)CCCNC(=O)C[C@H]1C[C@H](C(=O)N2CCCCC2)[C@@]2(CCc3ccccc3)c3[nH]c4ccc(Cl)cc4c3CCN2C1=O,2.1,14.8,25.5,39.5,·,·
c1cncc(-c2ccc3ncnc(NCc4cccs4)c3c2)c1,14.1,4.6,16.8,22.0,-27.5,·
O=C(O)c1cc(-c2ccc3c(c2)OCCO3)n[nH]1,-4.7,6.8,-4.9,1.5,2.5,·
S=C(NC1CCCCC1)N(CCc1nc2ccccc2[nH]1)C1CCCC1,37.1,-6.7,49.8*,32.3,23.3,28.9
COc1cccc2c1C(=N)c1c(O)c3c(c(O)c1C2=O)CC(O)(C(C)=O)CC3OC1CC(N)C(O)C(C)O1 (centres undefined),·,5.9,·,·,·,·
CC(C)CN(CC(C)C)S(=O)(=O)N1CCC(C(=O)N2CCc3ccccc3C2)CC1,27.7,7.4,19.4,15.2,-2.1,·
